What is called inhibition is the change of the read-out against control, counted positive when it falls.

SMILES strings stand for the structures. Where “and” joins values, the source holds several entries; their conditions need not be identical. Equal entries are not always repeated. In all, about 360,000 compounds went through this assay and about 340 (0.094%) were called active. This is one part of a sample in which actives are shown more often than they occur. Cut-off read from the data, not from the text of the source: active = inhibition above about 40%; inconclusive = no clear call, values can overlap the other calls; inactive = below that. A structure can be active in one record and inactive in another.

The test has as its system 7,8-diaminopelargonic acid synthase BioA (Mycobacterium tuberculosis). Kind of test: M. tuberculosis BioA enzyme inhibitors, primary screen, biochemical, plate reader, single point, HTS (AID 602481). To be noted: purified M. tuberculosis BioA enzyme, at 9.99 µM, stronger effect = higher value.
With `O=C(CSc1nnc(-c2ccncc2)n1C1CCCCC1)Nc1ccccc1`, the inhibition was -0.812% (inactive).

Regarding `CNC(=O)C[C@H]1CC[C@@H]2[C@H](COc3ccc(NC(=O)Nc4cccc(F)c4)cc3C(=O)N2C)O1`, the inhibition is 32% (inactive).

`O=C(NCCN1CCCC1)[C@@H]1N[C@@H]2c3ccc(-c4ccccc4)c(=O)n3C[C@@H]2[C@H]1CO`: the inhibition is -0.384% (inactive).

On to `COCC(=O)N1[C@H](CO)[C@@H](c2ccccc2)[C@H]1CN(C)C(=O)c1ccncc1`, for which the inhibition is -4.1% (inactive).

On to `COCCNC(=O)C[C@H]1C=C[C@@H](NS(=O)(=O)c2ccc(C)cc2)[C@@H](CO)O1`, for which the inhibition was -2.72% (inactive).

Turning to `C/C=C/c1ccc2c(c1)O[C@@H](CN(C)S(C)(=O)=O)[C@@H](C)CN([C@H](C)CO)S2(=O)=O`, the inhibition is 3.09% (inactive).

For `CO[C@@H]1CN(C)C(=O)c2ccc(NS(=O)(=O)c3ccc(C)cc3)cc2OC[C@@H](C)N(Cc2nccs2)C[C@H]1C`, the inhibition is -0.694% (inactive).

As for `O=c1oc2c(CN3CCCCC3)c(O)ccc2c2c1CCCCC2`, the inhibition was 16.6% (inactive).

Consider `CC1(C)CC(=O)C=C(c2ccc3ncccc3c2)C1`, for which the inhibition is 64.2% (active).

With `C[C@@H]1CN([C@@H](C)CO)C(=O)Cc2cc(NC(=O)C3CCCCC3)ccc2O[C@H]1CN(C)C(=O)Nc1ccccc1`, the inhibition was 0.073% (inactive).

In the case of `C=CCn1c(SCc2cc(C(=O)OC)c(C)o2)nnc1-c1ccncc1`, the inhibition is 5.32% (inactive).

Turning to `COc1ccc(S(=O)(=O)N(C)C[C@H]2OCCCC[C@H](C)Oc3ccc(NS(=O)(=O)c4c(C)noc4C)cc3C(=O)N([C@@H](C)CO)C[C@@H]2C)cc1`, the inhibition is -0.18% (inactive).

In the case of `C[C@@H]1CN([C@@H](C)CO)C(=O)c2cc(/C=C/c3ccccc3)cnc2O[C@@H]1CN(C)C(=O)CN(C)C`, the inhibition was -0.866% (inactive).

As for `O=C(C[C@H]1C[C@H]2c3cc(NC(=O)Nc4ccc(F)cc4)ccc3O[C@H]2[C@@H](CO)O1)NCC1CC1`, the inhibition is 0.529% (inactive).

Turning to `Cc1noc(C)c1NC(=O)N(C)C[C@H]1Oc2ccc(NC(=O)Nc3ccc(C(F)(F)F)cc3)cc2CC(=O)N([C@@H](C)CO)C[C@@H]1C`, the inhibition was -2.44% (inactive).

`COc1ccc(NC(=O)N(C)C[C@H]2OCCCC[C@H](C)Oc3ccc(NC(=O)c4ccncc4)cc3C(=O)N([C@H](C)CO)C[C@@H]2C)cc1`: the inhibition was -0.437% (inactive).

Take `CC(=O)O[C@]1(C(C)=O)CC[C@H]2[C@@H]3C=C(C)C4=CC(=O)CC[C@]4(C)[C@H]3CC[C@@]21C`: the inhibition was 13.2% (inactive) and 51.3% (active).

As for `CC(=O)c1ccc(N2CCN(C(=O)c3ccc4nc[nH]c4c3)CC2)cc1`, the inhibition was 57% (active).

Consider `CCC(=O)Nc1ccc2c(c1)C(=O)N(C)C[C@H](OC)[C@H](C)CN(C(=O)c1ccccn1)[C@@H](C)CO2`, for which the inhibition is -2.41% (inactive).

Regarding `CCC(=O)N1[C@H](C(=O)NCc2ccc(F)cc2)[C@@H](CO)[C@@H]2Cn3c(ccc(C4=CCCCC4)c3=O)[C@@H]21`, the inhibition is -2.21% (inactive).

On to `O=C(C[C@@H]1CC[C@@H]2[C@H](COC[C@H](O)CN2S(=O)(=O)c2ccc(Oc3ccccc3)cc2)O1)NCCN1CCCCC1`, for which the inhibition was 9.19% (inactive).

Take `CC(C)CC#Cc1ccc2c(c1)O[C@H](CN(C)C(=O)Cc1cccnc1)[C@H](C)CN([C@@H](C)CO)S2(=O)=O`: the inhibition is 5.43% (inactive).

Take `C[C@H]1CN([C@@H](C)CO)C(=O)CCCn2cc(nn2)CO[C@H]1CN(C)C(=O)Nc1cccc(C(F)(F)F)c1`: the inhibition was -3.91% (inactive).

Consider `O=C(Cc1ccccc1)N1C[C@H]2[C@@H](c3ccccc31)[C@H](CO)N2C(=O)C1CCOCC1`, for which the inhibition was -4.05% (inactive).

`CN(C)c1ccc2c(c1)[C@H]1C[C@H](CC(=O)NCc3ccc(Cl)cc3)O[C@H](CO)[C@H]1O2`: the inhibition is 0.352% (inactive).

As for `CC=Cc1ccc2n(c1=O)C[C@@H]1[C@@H](CO)[C@H](C(=O)N3CCc4ccccc4C3)N(C(=O)C3CCC3)[C@H]21` (mixture of isomers), the inhibition was 0.815% (inactive).

Consider `CC(=O)CSc1nnc(CSc2ncccn2)n1C1CCCCC1`, for which the inhibition is 43.5% (active).

On to `Cc1ccc(Cn2c(C)c3cnn(CC(=O)NCc4ccccn4)c(=O)c3c2C)cc1`, for which the inhibition is 8.47% (inactive).

In the case of `CNC(=O)C[C@H]1CC[C@H]2[C@@H](COc3ccc(NS(=O)(=O)c4ccc(F)cc4)cc3C(=O)N2C)O1`, the inhibition was 6.78% (inactive).

As to `CCCNC(=O)Nc1ccc2c(c1)C(=O)N(C)C[C@@H](OC)[C@@H](C)CN(C)[C@@H](C)CO2`, the inhibition was -0.7% (inactive).

Consider `CO[C@H]1CN(C)C(=O)c2ccc(NC(=O)c3cccc(Oc4ccccc4)c3)cc2OC[C@@H](C)NC[C@H]1C`, for which the inhibition is 2.28% (inactive).

With `C=CCOc1nc2c(c(=O)n(C)c(=O)n2C)n1Cc1ccc(Cl)cc1Cl`, the inhibition was -1.57% (inactive).

Regarding `CCCN(C)C[C@@H]1OCc2cnnn2CCCC(=O)N([C@H](C)CO)C[C@@H]1C`, the inhibition is -0.996% (inactive).

Regarding `CC(=O)N1[C@H](CO)[C@H]2c3ccccc3N(C(=O)c3ccc(F)cc3)C[C@H]21`, the inhibition was -3.14% (inactive).

For the compound `CCC(=O)N1C[C@@H](C)[C@@H](OC)CN(C)C(=O)c2ccc(NC(=O)C3CCCCC3)cc2OC[C@H]1C`, the inhibition is -0.504% (inactive).

Turning to `CC(C)NC(=O)Nc1cccc2c1O[C@@H](CN(C)Cc1ccc(C(=O)O)cc1)[C@@H](C)CN([C@H](C)CO)C2=O`, the inhibition is -3.95% (inactive).

In the case of `CC(=O)Nc1ccccc1-c1cn(CC(=O)N2CCOCC2)nn1`, the inhibition is -2.47% (inactive).

`O=C(Cn1cc2c(n1)CCCCC2)NCCN1CCOCC1`: the inhibition was 1.9% (inactive).

On to `CC(C)CC#Cc1ccc2c(c1)O[C@H](CN(C)Cc1ccccc1F)[C@@H](C)CN([C@@H](C)CO)S2(=O)=O`, for which the inhibition was 0.76% (inactive).

Take `CN1c2ccc(C3=CCCCC3)cc2[C@@H]2[C@@H](CCN2S(=O)(=O)c2ccccc2F)[C@H]1CO`: the inhibition was -2.02% (inactive).

On to `C[C@H](CO)N1C[C@H](C)[C@@H](CN(C)C(=O)Nc2ccc3c(c2)OCO3)Oc2ccc(NS(=O)(=O)c3ccc(Cl)cc3)cc2C1=O`, for which the inhibition was 0.544% (inactive).

`CN(C)C(=O)C[C@H]1C=C[C@@H](NC(=O)c2ccc(F)cc2)[C@@H](CO)O1`: the inhibition was -0.406% (inactive).

In the case of `CCCC(=O)Nc1ccc2c(c1)OC[C@@H](C)N(Cc1ccccc1F)C[C@@H](C)[C@H](OC)CN(C)C2=O`, the inhibition was -3.54% (inactive).

On to `CC(C)NC(=O)N1CCCCN2[C@@H](CO)[C@@H](c3ccc(C#C[C@@H](C)O)cc3)[C@@H]2C1`, for which the inhibition is 2.83% (inactive).

Turning to `COCc1cn(CC[C@H]2CC[C@@H](NC(=O)Nc3ccc(OC)cc3)[C@@H](CO)O2)nn1`, the inhibition is 4.23% (inactive).

`CCNC(=O)C[C@@H]1CC[C@H](NC(=O)C2CCC2)[C@@H](CO)O1`: the inhibition was 0.933% (inactive).

Take `CN1c2ccc(-c3cccc(C#N)c3)cc2[C@@H]2[C@@H](CCN2C(=O)C2CCC2)[C@@H]1CO`: the inhibition was 1.18% (inactive).

As for `C[C@]12CCC(=O)C=C1C=CC1C2CC[C@@]2(C)C1CC[C@@]21CCC(=O)O1` (stereo not given in full), the inhibition was 19.6% (inactive).

With `CCC(=O)Nc1ccc2c(c1)C(=O)N(C)C[C@H](OC)[C@H](C)CN(C(=O)C1CCC1)[C@@H](C)CO2`, the inhibition is 1.3% (inactive).

Take `Cc1nc(=O)c(-c2ccccc2)c(C)n1-c1ccc(Br)cc1`: the inhibition was 42.7% (active).

With `CO[C@H]1CN(C)C(=O)c2ccc(NS(C)(=O)=O)cc2OC[C@@H](C)N(Cc2ccccc2)C[C@@H]1C`, the inhibition was -2.35% (inactive).

As to `Cc1nc2c(-c3ccc(F)cc3)c(C)nn2c(C)c1CCC(=O)NCc1ccco1`, the inhibition was -0.947% (inactive).

For the compound `C[C@H](CO)N1C[C@H](C)[C@H](CN(C)S(=O)(=O)c2ccc(C#N)cc2)Oc2ncc(-c3cccc(F)c3)cc2C1=O`, the inhibition is 4.36% (inactive).

As to `CC(=O)N[C@@H]1C=C[C@H](CC(=O)NCC2CCCCC2)O[C@H]1CO`, the inhibition is -0.006% (inactive).

As to `Cc1ccc(S(=O)(=O)N[C@H]2C=C[C@@H](CC(=O)NCCc3ccncc3)O[C@@H]2CO)cc1`, the inhibition is 2.21% (inactive).

Consider `CCC(=O)Nc1ccc2c(c1)OC[C@@H](C)N(Cc1ccccn1)C[C@H](C)[C@@H](OC)CN(C)C2=O`, for which the inhibition was 0.9% (inactive).

With `CO[C@H]1CN(C)C(=O)c2ccc(NS(=O)(=O)c3cn(C)cn3)cc2OC[C@H](C)N(C)C[C@H]1C`, the inhibition was -1.67% (inactive).

In the case of `CO[C@@H](CN(C)C(=O)c1ccc2c(c1)OCO2)[C@@H](C)CN([C@H](C)CO)S(=O)(=O)c1ccccc1`, the inhibition was 3.78% (inactive).

With `C[C@H](CO)N1C[C@H](C)[C@@H](CN(C)CC2CCCCC2)Oc2ccc(NS(=O)(=O)c3cccs3)cc2CC1=O`, the inhibition was 3.51% (inactive).

With `CC(C)NC(=O)N(C)C[C@@H]1Oc2ccc(NC(=O)CCCCCC(=O)Nc3ccccc3N)cc2C(=O)N([C@@H](C)CO)C[C@H]1C`, the inhibition is -2.93% (inactive).

Turning to `CN(C)CC(=O)N1[C@H](C(=O)NC2CCC2)[C@@H](CO)[C@@H]2Cn3c(ccc(-c4ccc(F)cc4)c3=O)[C@@H]21`, the inhibition is -3.07% (inactive).

With `CS(=O)(=O)N1[C@H](C(=O)NCc2ccncc2)[C@@H](CO)[C@@H]2Cn3c(ccc(C4=CCCCC4)c3=O)[C@@H]21`, the inhibition was 49% (active).

In the case of `Cc1ccc(S(=O)(=O)Nc2ccc3c(c2)CC(=O)N([C@@H](C)CO)C[C@H](C)[C@H](CN(C)Cc2ccc(C(=O)Nc4ccccc4N)cc2)O3)cc1`, the inhibition was -1.91% (inactive).

Take `C[C@@H]1CN([C@H](C)CO)C(=O)c2cc(-c3ccccc3)cnc2O[C@H]1CN(C)C(=O)Nc1ccccc1`: the inhibition was 4.24% (inactive).

Take `CCN1[C@@H]2c3ccc(C4=CCCC4)c(=O)n3C[C@@H]2[C@@H](CO)[C@@H]1C(=O)NCc1ccccn1`: the inhibition was -3.69% (inactive).

The values above are taken from PubChem BioAssay AID602481 (Broad Institute, 2012).
